Results as given in ChEMBL document CHEMBL5308504, “Tm Shift (DSF) assay results for EUbOPEN Chemogenomics Library” (2023).

Tests used:
Conditions in all cases: Compound concentration 20.0 uM, Protein concentration 2.0 uM, Result type QC Liability
[1] = target: Tyrosine-protein kinase ABL1 (Homo sapiens) (UniProt P00519)
[2] = target: Cyclin-dependent kinase 2 (Homo sapiens) (UniProt P24941)
[3] = target: Casein kinase I isoform delta (Homo sapiens) (UniProt P48730)
[4] = target: Glycogen synthase kinase-3 beta (Homo sapiens) (UniProt P49841)
[5] = target: Mitogen-activated protein kinase 1 (Homo sapiens) (UniProt P28482)
[6] = target: T1, Aurora kinase A (Homo sapiens) (UniProt O14965)
T1 sequence (whole entry): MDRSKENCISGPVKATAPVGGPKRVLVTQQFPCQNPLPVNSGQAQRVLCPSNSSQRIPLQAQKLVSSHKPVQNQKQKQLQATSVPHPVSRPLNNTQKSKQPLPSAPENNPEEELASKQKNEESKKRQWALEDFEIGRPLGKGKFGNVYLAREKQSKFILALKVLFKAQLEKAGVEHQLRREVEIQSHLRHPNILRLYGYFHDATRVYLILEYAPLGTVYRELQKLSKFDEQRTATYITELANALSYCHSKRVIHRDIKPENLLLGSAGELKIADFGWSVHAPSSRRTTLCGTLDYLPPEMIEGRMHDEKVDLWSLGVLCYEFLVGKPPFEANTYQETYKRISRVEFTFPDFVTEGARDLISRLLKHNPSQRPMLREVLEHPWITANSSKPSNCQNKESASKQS

Chain of Casein kinase I isoform delta (Homo sapiens) (P48730 whole entry, looked up, canonical isoform): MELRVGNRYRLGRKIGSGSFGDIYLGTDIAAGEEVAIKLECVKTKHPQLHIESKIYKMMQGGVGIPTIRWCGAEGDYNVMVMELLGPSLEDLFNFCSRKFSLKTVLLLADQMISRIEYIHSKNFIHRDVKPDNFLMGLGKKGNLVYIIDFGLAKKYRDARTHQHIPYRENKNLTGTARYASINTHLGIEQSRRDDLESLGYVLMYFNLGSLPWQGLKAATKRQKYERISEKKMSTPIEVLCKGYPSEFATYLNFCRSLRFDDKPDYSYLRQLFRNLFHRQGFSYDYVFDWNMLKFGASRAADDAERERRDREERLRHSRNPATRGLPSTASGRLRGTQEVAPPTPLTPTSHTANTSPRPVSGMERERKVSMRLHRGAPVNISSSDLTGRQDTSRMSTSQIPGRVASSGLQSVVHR
Chain of Tyrosine-protein kinase ABL1 (Homo sapiens) (P00519 whole entry): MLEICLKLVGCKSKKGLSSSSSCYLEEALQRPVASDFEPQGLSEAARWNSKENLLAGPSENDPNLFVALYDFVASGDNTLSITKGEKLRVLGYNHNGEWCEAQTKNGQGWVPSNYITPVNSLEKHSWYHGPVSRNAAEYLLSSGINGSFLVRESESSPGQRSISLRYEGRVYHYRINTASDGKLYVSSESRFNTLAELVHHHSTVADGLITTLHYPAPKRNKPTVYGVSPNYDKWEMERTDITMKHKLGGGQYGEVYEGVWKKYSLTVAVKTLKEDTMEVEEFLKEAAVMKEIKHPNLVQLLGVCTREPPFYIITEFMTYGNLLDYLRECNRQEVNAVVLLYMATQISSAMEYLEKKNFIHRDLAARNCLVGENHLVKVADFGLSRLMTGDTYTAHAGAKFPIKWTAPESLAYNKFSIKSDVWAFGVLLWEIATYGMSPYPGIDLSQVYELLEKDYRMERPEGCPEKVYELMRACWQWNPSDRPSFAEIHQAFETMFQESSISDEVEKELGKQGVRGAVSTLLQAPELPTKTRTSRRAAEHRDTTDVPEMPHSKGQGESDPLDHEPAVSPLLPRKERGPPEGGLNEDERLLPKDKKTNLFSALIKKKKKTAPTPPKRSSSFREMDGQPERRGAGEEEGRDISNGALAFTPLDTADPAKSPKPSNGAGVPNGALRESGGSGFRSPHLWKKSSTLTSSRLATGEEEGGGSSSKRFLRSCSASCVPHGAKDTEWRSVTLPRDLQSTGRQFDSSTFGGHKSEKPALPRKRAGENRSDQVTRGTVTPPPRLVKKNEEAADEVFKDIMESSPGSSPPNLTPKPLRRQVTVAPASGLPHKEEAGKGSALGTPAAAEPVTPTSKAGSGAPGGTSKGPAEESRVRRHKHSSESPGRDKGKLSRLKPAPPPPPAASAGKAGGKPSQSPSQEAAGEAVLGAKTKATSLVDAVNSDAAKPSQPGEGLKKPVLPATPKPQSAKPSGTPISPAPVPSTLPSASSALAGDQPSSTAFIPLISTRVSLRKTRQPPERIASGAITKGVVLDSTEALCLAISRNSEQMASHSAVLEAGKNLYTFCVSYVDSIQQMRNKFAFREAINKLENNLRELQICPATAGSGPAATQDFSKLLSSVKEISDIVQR
Chain of Mitogen-activated protein kinase 1 (Homo sapiens) (P28482 whole entry): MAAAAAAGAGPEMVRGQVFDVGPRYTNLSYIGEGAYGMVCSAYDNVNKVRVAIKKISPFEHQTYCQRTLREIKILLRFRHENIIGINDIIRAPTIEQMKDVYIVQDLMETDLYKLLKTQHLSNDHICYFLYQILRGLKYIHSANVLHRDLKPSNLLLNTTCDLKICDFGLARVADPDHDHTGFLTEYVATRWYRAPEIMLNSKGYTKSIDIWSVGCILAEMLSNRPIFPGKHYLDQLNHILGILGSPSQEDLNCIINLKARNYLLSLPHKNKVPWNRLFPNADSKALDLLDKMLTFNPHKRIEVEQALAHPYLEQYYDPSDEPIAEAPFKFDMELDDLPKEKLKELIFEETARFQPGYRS
Chain of Glycogen synthase kinase-3 beta (Homo sapiens) (P49841 whole entry, looked up): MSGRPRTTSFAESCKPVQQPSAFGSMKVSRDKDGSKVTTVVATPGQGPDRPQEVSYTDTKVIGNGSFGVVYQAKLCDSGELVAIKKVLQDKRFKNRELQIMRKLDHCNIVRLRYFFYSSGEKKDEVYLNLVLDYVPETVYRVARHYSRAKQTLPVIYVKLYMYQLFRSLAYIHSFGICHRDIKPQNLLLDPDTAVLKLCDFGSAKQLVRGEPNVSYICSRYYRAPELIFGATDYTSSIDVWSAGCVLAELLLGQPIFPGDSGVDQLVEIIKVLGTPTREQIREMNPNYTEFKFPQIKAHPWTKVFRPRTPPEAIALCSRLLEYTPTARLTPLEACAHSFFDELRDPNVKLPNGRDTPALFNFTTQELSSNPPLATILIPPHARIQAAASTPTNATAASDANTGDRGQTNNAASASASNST

Compound	ΔTm [1]	ΔTm [2]	ΔTm [3]	ΔTm [4]	ΔTm [5]	ΔTm [6]
O=C(O)CCn1c2c(c3ccccc31)C[C@H](NS(=O)(=O)c1ccc(F)cc1)CC2	1.15 °C	1.26 °C	0.09 °C	0.24 °C	0.28 °C	-0.02 °C
CCCS(=O)(=O)N[C@H]1C[C@@H](N(C)c2ncnc3[nH]ccc23)C1	1.02 °C	0.96 °C	0.73 °C	1.39 °C	0.29 °C	3.25 °C
C=C1/C(=C\C=C2/CCC[C@]3(C)[C@@H]([C@H](C)CCCC(C)(C)O)CC[C@@H]23)C[C@@H](O)C[C@@H]1O	-0.27 °C	-4.7 °C	0 °C	-6.39 °C	-0.74 °C	-10 °C
COc1cc(-c2cc3ncccc3c(OC[C@H]3CNC(=O)C3)n2)cc(OC)c1OC1CCOCC1	1.45 °C	-0.03 °C	2.63 °C	-0.87 °C	0.16 °C	5.56 °C
CN1C(=O)c2c(nn(Cc3ccc(-c4cccc(F)n4)cc3)c2Nc2ccccc2)N2C1=N[C@@H]1CCC[C@@H]12	0.4 °C	0 °C	0.16 °C	3.99 °C	-0.56 °C	-0.49 °C
COc1cc(C)c(S(=O)(=O)N(C)CCC(=O)N[C@H]2CC[C@@H](N3CCC4CN(C)CC4C3)CC2)c(C)c1 (some centres not stated)	0.38 °C	-0.04 °C	0.64 °C	0.15 °C	0.83 °C	-0.36 °C
CC(=O)Nc1c(F)cc(C(=O)N[C@H]2CC[C@H](O)CC2)cc1O[C@@H](C)c1ccccc1	0.21 °C	0.97 °C	-0.03 °C	-0.82 °C	0.43 °C	-0.15 °C
Cc1ccc(-c2cn3nc(C(=O)NC4(c5ccc(F)cc5)CN(C)C4)c(C(C)C)c3c(=O)[nH]2)cc1C	-0.12 °C	0.03 °C	0.69 °C	-0.83 °C	0.08 °C	0.49 °C
CN1C(=O)c2ccccc2N(C)c2nc(Nc3cnn(C4CCNCC4)c3)ncc21	9.76 °C	1.04 °C	0.9 °C	0.14 °C	0.53 °C	16.4 °C
CO[C@H]1C[C@@H]2CC[C@@H](C)[C@@](O)(O2)C(=O)C(=O)N2CCCC[C@H]2C(=O)O[C@H]([C@H](C)C[C@@H]2CC[C@@H](O)[C@H](OC)C2)CC(=O)[C@H](C)/C=C(\C)[C@@H](O)[C@@H](OC)C(=O)[C@H](C)C[C@H](C)/C=C/C=C/C=C/1C	0.32 °C	-0.19 °C	-0.1 °C	-0.7 °C	-0.72 °C	-0.26 °C
Cn1cc(C(=O)O)c2ccc(N3CCC(OCc4c(-c5c(Cl)cccc5Cl)noc4C4CC4)CC3)cc21	0.5 °C	0.93 °C	1.17 °C	0.23 °C	0.52 °C	-1.5 °C
O=C(NCCN1CCOCC1)c1ccc2nn(CCOc3ccc(Cl)cc3)cc2c1	0.88 °C	0.59 °C	0.35 °C	-0.24 °C	0.56 °C	0.05 °C
